Measurements from PubChem BioAssay AID1159580 (chemical genetic matrix, 2015).
“And” between values parts separate entries of the source, which are not always exact repeats. Identical values can stand only once. The whole screen tested about 5,500 compounds, of which about 2,000 (36%) were called active. Not shown: some 18% with an inconclusive outcome. No stated cut-off is given here; in the data, active means normalized growth mostly below about 0.91 (no sharp cut-off); inconclusive means no clear call, values can overlap the other calls; inactive means mostly above about 0.92. Some of the results follow.

Experiment: chemical genetic growth profiling, strain panel (AID 1159580);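 further: tested at 20 µM; growth read once vehicle control cultures reached saturation at 30 °C; 1 = growth at the plate median or of vehicle wells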
Conditions: S. cerevisiae deletion strains, growth OD

Measured: normalized growth

C=C(C)[C@H]1COc2cc3oc(=O)ccc3cc2O1
inactive: locus YAL030W, strain snc1, stronger effect = lower value 0.933 | locus YBR171W, strain sec66, stronger effect = lower value 0.938 | locus YBR229C, strain ROT2, stronger effect = lower value 0.956 | locus YDL005C, strain med2, stronger effect = lower value 0.959 | locus YDL040C, strain nat1, stronger effect = lower value 0.957 | locus YDL185W, strain tfp1, stronger effect = lower value 0.924 | locus YDR001C, strain nth1, stronger effect = lower value 0.956 | locus YDR159W, strain sac3, stronger effect = lower value 0.905 | locus YDR195W, strain ref2 1.05 | locus YDR297W, strain sur2, stronger effect = lower value 0.956 | locus YDR334W, strain swr1, stronger effect = lower value 0.921 | locus YDR392W, strain spt3, stronger effect = lower value 0.775 | locus YEL037C, strain rad23, stronger effect = lower value 0.956 | locus YER111C, strain swi4, stronger effect = lower value 0.961 | locus YFR010W, strain ubp6, stronger effect = lower value 0.945 | locus YGL078C, strain dbp3, stronger effect = lower value 0.993 | locus YGL167C, strain pmr1, stronger effect = lower value 0.995 | locus YGL173C, strain kem1, stronger effect = lower value 0.906 | locus YGL227W, strain vid30, stronger effect = lower value 0.932 | locus YHR027C, strain rpn1, stronger effect = lower value 0.929 | locus YHR079C, strain IRE1 (second series), stronger effect = lower value 0.967 | locus YHR079C, strain IRE1, stronger effect = lower value 1.01 | locus YHR094C, strain hxt1, stronger effect = lower value 0.948 | locus YJL115W, strain asf1, stronger effect = lower value 0.977 | locus YJL134W, strain LCB3, stronger effect = lower value 0.934 | locus YJL154C, strain vps35, stronger effect = lower value 0.958 | locus YJR066W, strain TOR1, stronger effect = lower value 0.926 | locus YKL009W, strain mrt4, stronger effect = lower value 0.965 | locus YKL068W, stronger effect = lower value 0.985 | locus YKL085W, strain MDH1 (second series), stronger effect = lower value 0.972 | locus YKL085W, strain MDH1, stronger effect = lower value 0.972 | locus YKR026C, strain gcn3, stronger effect = lower value 0.979 | locus YKR091W, strain srl3, stronger effect = lower value 0.973 | locus YLL026W, stronger effect = lower value 0.966 | locus YLL041C, strain sdh2, stronger effect = lower value 0.989 | locus YLR027C, strain aat2, stronger effect = lower value 0.935 | locus YLR113W, strain HOG1, stronger effect = lower value 0.996 | locus YLR384C, strain iki3, stronger effect = lower value 0.993 | locus YML120C, strain ndi1, stronger effect = lower value 0.972 | locus YMR125W, strain sto1, stronger effect = lower value 0.982 | locus YMR129W, stronger effect = lower value 0.989 | locus YNL183C, strain NPR1, stronger effect = lower value 0.925 | locus YNL209W, strain ssb2, stronger effect = lower value 0.93 | locus YNL248C, strain rpa49, stronger effect = lower value 0.932 | locus YNL250W, strain rad50, stronger effect = lower value 0.995 | locus YNL322C, strain KRE1 (second series), stronger effect = lower value 0.918 | locus YNR049C, strain mso1, stronger effect = lower value 0.923 | locus YOL012C, strain htz1 0.694 | locus YOR001W, strain rrp6, stronger effect = lower value 0.956 | locus YOR080W, strain dia2, stronger effect = lower value 0.921 | locus YOR231W, strain MKK1, stronger effect = lower value 0.978 | locus YOR290C, strain snf2, stronger effect = lower value 0.888 | locus YOR316C, strain cot1, stronger effect = lower value 0.991 | locus YPL240C, strain hsp82, stronger effect = lower value 0.966 | locus YPL256C, strain CLN2, stronger effect = lower value 1.03 | locus YPR141C, strain kar3, stronger effect = lower value 0.988
active: locus YAL021C, strain ccr4, stronger effect = lower value 0.52 | locus YAL026C, strain drs2, stronger effect = lower value 0.51 | locus YBL061C, strain skt5, stronger effect = lower value 0.213 | locus YBR009C, strain hhf1, stronger effect = lower value 0.811 | locus YBR021W, strain FUR4, stronger effect = lower value 0.116 | locus YBR023C, strain chs3, stronger effect = lower value 0.339 | locus YBR231C, strain swc5, stronger effect = lower value 0.786 | locus YBR279W, strain paf1, stronger effect = lower value 0.931 | locus YCL011C, strain gbp2, stronger effect = lower value 0.852 | locus YCL016C, strain dcc1, stronger effect = lower value 0.736 | locus YCL029C, strain bik1, stronger effect = lower value 0.72 | locus YCL061C, strain MRC1, stronger effect = lower value 0.793 | locus YCL069W, strain vba3, stronger effect = lower value 0.783 | locus YCR088W, strain abp1, stronger effect = lower value 0.814 | locus YDL035C, strain GPR1, stronger effect = lower value 0.491 | locus YDL074C, strain BRE1, stronger effect = lower value 0.465 | locus YDL101C, strain DUN1, stronger effect = lower value 0.36 | locus YDL192W, strain arf1, stronger effect = lower value 0.111 | locus YDR069C, strain doa4, stronger effect = lower value 0.888 | locus YDR101C, strain arx1, stronger effect = lower value 0.724 | locus YDR137W, strain rgp1, stronger effect = lower value 0.279 | locus YDR150W, strain NUM1, stronger effect = lower value 0.53 | locus YDR162C, strain NBP2, stronger effect = lower value 0.0606 | locus YDR318W, strain mcm21, stronger effect = lower value 0.62 | locus YDR335W, strain msn5, stronger effect = lower value 0.857 | locus YDR388W, stronger effect = lower value 0.515 | locus YDR502C, strain sam2, stronger effect = lower value 0.387 | locus YEL003W, strain gim4, stronger effect = lower value 0.911 | locus YEL061C, strain CIN8 (second series), stronger effect = lower value 0.447 | locus YER015W, strain faa2, stronger effect = lower value 0.9 | locus YER016W, strain bim1, stronger effect = lower value 0.791 | locus YER110C, stronger effect = lower value 0.747 | locus YER155C, strain BEM2 (second series), stronger effect = lower value 0.444 | locus YER155C, strain BEM2, stronger effect = lower value 0.879 | locus YER167W, strain BCK2, stronger effect = lower value 0.671 | locus YGL086W, strain mad1, stronger effect = lower value 0.578 | locus YGL240W, strain doc1, stronger effect = lower value 0.756 | locus YGL248W, strain PDE1, stronger effect = lower value 0.385 | locus YGL253W, strain hxk2, stronger effect = lower value 0.466 | locus YGR135W, strain pre9, stronger effect = lower value 0.574 | locus YGR252W, strain gcn5, stronger effect = lower value 0.28 | locus YHR013C, strain ard1, stronger effect = lower value 0.692 | locus YHR030C, strain SLT2, stronger effect = lower value 0.272 | locus YHR129C, strain ARP1, stronger effect = lower value 0.554 | locus YHR142W, strain chs7, stronger effect = lower value 0.148 | locus YHR200W, strain rpn10, stronger effect = lower value 0.572 | locus YIL066C, strain RNR3, stronger effect = lower value 0.407 | locus YIL073C, strain SPO22, stronger effect = lower value 0.16 | locus YIL125W, strain kgd1, stronger effect = lower value 0.916 | locus YIR030C, strain dcg1, stronger effect = lower value 0.819 | locus YJL092W, strain hpr5, stronger effect = lower value 0.903 | locus YJL095W, strain BCK1 (second series), stronger effect = lower value 0.107 | locus YJL095W, strain BCK1, stronger effect = lower value 0.0661 and 0.314 | locus YJL129C, strain trk1, stronger effect = lower value 0.452 | locus YJL164C, strain tpk1, stronger effect = lower value 0.871 | locus YJL166W, strain qcr8, stronger effect = lower value 0.662 | locus YJL168C, strain set2, stronger effect = lower value 0.887 | locus YJL187C, strain SWE1 (second series), stronger effect = lower value 0.635 | locus YJL187C, strain SWE1, stronger effect = lower value 0.886 | locus YJR043C, strain POL32, stronger effect = lower value 0.249 | locus YKL160W, strain elf1, stronger effect = lower value 0.749 | locus YKR001C, strain vps1, stronger effect = lower value 0.0831 | locus YLL001W, strain dnm1, stronger effect = lower value 0.868 | locus YLR039C, strain RIC1, stronger effect = lower value 0.12 | locus YLR058C, strain SHM2, stronger effect = lower value 0.571 | locus YLR102C, strain apc9, stronger effect = lower value 0.863 | locus YLR221C, strain rsa3, stronger effect = lower value 0.898 | locus YLR258W, strain gsy2, stronger effect = lower value 0.902 | locus YLR262C, strain YPT6 (second series), stronger effect = lower value 0.23 | locus YLR262C, strain YPT6, stronger effect = lower value 0.166 | locus YLR268W, strain sec22, stronger effect = lower value 0.597 | locus YLR320W, strain mms22, stronger effect = lower value 0.75 | locus YLR330W, strain CHS5, stronger effect = lower value 0.0549 | locus YLR342W, strain FKS1 (second series), stronger effect = lower value 0.075 | locus YLR342W, strain FKS1, stronger effect = lower value 0.0723 | locus YLR357W, strain rsc2, stronger effect = lower value 0.538 | locus YLR370C, strain arc18, stronger effect = lower value 0.657 | locus YLR371W, strain rom2, stronger effect = lower value 0.123 | locus YLR418C, strain cdc73, stronger effect = lower value 0.18 | locus YML016C, strain PPZ1, stronger effect = lower value 0.548 | locus YML032C, strain rad52, stronger effect = lower value 0.555 | locus YML124C, strain tub3, stronger effect = lower value 0.805 | locus YMR058W, strain fet3, stronger effect = lower value 0.838 | locus YMR078C, strain ctf18, stronger effect = lower value 0.871 | locus YMR205C, strain PFK2, stronger effect = lower value 0.776 | locus YMR223W, strain ubp8, stronger effect = lower value 0.514 | locus YMR231W, strain pep5, stronger effect = lower value 0.114 | locus YMR307W, strain GAS1, stronger effect = lower value 0.192 | locus YNL067W, strain RPL9B, stronger effect = lower value 0.841 | locus YNL071W, strain lat1, stronger effect = lower value 0.827 | locus YNL153C, strain GIM3, stronger effect = lower value 0.223 | locus YNL233W, strain BNI4, stronger effect = lower value 0.408 | locus YNL271C, strain bni1, stronger effect = lower value 0.846 | locus YNL298W, strain CLA4, stronger effect = lower value 0.839 | locus YNL307C, strain MCK1, stronger effect = lower value 0.37 | locus YNR052C, strain pop2, stronger effect = lower value 0.273 | locus YOL147C, strain pex11, stronger effect = lower value 0.757 | locus YOR061W, strain CKA2, stronger effect = lower value 0.135 | locus YOR069W, strain VPS5, stronger effect = lower value 0.687 | locus YOR070C, strain gyp1, stronger effect = lower value 0.736 | locus YOR083W, strain WHI5, stronger effect = lower value 0.728 | locus YOR106W, strain vam3, stronger effect = lower value 0.387 | locus YOR136W, strain idh2, stronger effect = lower value 0.867 | locus YOR144C, strain elg1, stronger effect = lower value 0.833 | locus YOR184W, strain ser1, stronger effect = lower value 0.387 | locus YOR265W, strain rbl2, stronger effect = lower value 0.881 | locus YOR270C, strain vph1, stronger effect = lower value 0.374 | locus YPL051W, strain arl3, stronger effect = lower value 0.232 | locus YPL078C, strain atp4, stronger effect = lower value 0.755 | locus YPL106C, strain sse1, stronger effect = lower value 0.709 | locus YPL241C, strain CIN2, stronger effect = lower value 0.286 | locus YPR119W, strain clb2, stronger effect = lower value 0.354 | locus YPR163C, strain tif3, stronger effect = lower value 0.889 | locus YPR167C, strain met16, stronger effect = lower value 0.766 | strain wtn01, stronger effect = lower value 0.468
